The entries come from a sample that favours hits as a whole.
ST2 inh: blocks human ST2 binding to IL-33. AlphaLISA ST2-Fc/biotin-IL-33 interaction, 1 h. inhibition, % for hits at 17 µM. 78,000 compounds, 2.3% hits; in the data active = inhibition above about 30%
Target sequence (Q01638 whole entry, looked up): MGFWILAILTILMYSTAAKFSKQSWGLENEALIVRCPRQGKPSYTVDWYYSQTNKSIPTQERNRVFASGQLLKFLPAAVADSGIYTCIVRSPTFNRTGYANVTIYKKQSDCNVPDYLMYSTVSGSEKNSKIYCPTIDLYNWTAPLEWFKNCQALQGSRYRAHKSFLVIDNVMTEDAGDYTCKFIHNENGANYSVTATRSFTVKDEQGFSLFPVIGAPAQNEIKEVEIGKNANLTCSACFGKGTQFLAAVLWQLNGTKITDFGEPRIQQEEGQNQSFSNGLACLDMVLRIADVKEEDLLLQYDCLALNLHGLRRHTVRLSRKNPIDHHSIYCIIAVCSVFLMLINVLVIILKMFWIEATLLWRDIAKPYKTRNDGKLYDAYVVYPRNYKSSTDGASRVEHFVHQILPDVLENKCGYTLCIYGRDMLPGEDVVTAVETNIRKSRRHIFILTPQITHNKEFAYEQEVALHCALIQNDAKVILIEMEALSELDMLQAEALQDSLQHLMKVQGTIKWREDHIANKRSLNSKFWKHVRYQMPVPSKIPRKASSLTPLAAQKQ
An asterisk follows results filed as active; i = inactive.

SMILES	ST2 inh
CCN(CC)C(=O)Cn1cc(/C=C2\C(=O)NC(=O)N(c3ccccc3F)C2=O)c2ccccc21	i
COc1ccc(CN2CCN(C)CC2)c(OC)c1C	i
CC(C)NC(=O)NC[C@H]1C[C@@H]2CCN1C[C@@H]2CN1C[C@@H]2C[C@H](C1)c1cccc(=O)n1C2	i
CN1CCN(Cc2cccc(Br)c2)CC1	i
CC(C)(C)C(=O)Nc1ccc2n(c1=O)C[C@@H]1CNC[C@H]2C1	i
O[C@]12CCCC[C@@H]1[C@@H](c1ccccc1F)NCC2	i
Clc1ccccc1CN1CCN(Cc2ccc3c(c2)OCO3)CC1	i
O=[N+]([O-])c1ccc(C(Cl)Cl)o1	64%*
O=[N+]([O-])c1ccc(N2CCN(Cc3cccc(Br)c3)CC2)cc1	32%*
COc1ccc(N2CCN(Cc3cccc(Cl)c3Cl)CC2)cc1	32%*
O=C(Nc1ccccc1)Nc1ccc2n(c1=O)C[C@H]1C[C@@H]2CN(C(=O)Cc2cccs2)C1	i
O=C(NCc1ccc2c(c1)OCO2)[C@H]1CN2CCC1C[C@@H]2Cn1cc(-c2ccccn2)nn1 (stereo partly drawn)	i
Cn1cc(CC(=O)N2CCN(C3CCCCC3)CC2)c2ccccc21	i
CC(C)(C)c1ccc(-c2cn(C[C@H]3CC4CCN3C[C@@H]4C(=O)NCc3ccco3)nn2)cc1 (stereo partly drawn)	i
C#Cc1ccc(CN(C)C(C)Cc2cc(C)ccn2)cc1 (stereo not drawn)	i
O=C1CCc2cc(S(=O)(=O)N3CC4CC(C3)c3cccc(=O)n3C4)ccc2N1 (stereo not drawn)	i
Cn1nc(C2CCCCC2)cc1[C@H]1CN2CC[C@H]1C[C@@H]2CNC(=S)Nc1ccccc1	i
CN1CCN(Cc2cccc([N+](=O)[O-])c2)CC1	i
COc1ccccc1N1CCN(C[C@H]2CN3CC[C@H]2C[C@@H]3CNS(=O)(=O)c2ccc(Cl)cc2)CC1	i
COc1cccc(CN2CCN(c3ccc(F)cc3)CC2)c1	i
CC[C@H]1CN2CC[C@H]1C[C@@H]2COC(=O)Nc1ccc(Oc2ccccc2)cc1	i
CCOc1ccccc1N1CCN(Cc2ccccc2Cl)CC1	i
COCCC(=O)N1C[C@@H]2C[C@H](C1)c1ccc(NC(=O)c3ccc(C#N)cc3)c(=O)n1C2	35%*
CN(Cc1ccccc1)C[C@H]1CN2CC[C@H]1C[C@@H]2CNC(=S)Nc1ccccc1	i
COc1ccc(/C=C/c2nc3ccccc3c(=O)n2-c2ccccc2OC)cc1	32%*
SMILES	ST2 inh
Cc1ccc(C)c(CN2CCN(c3ccccc3)CC2)c1	i
CN(Cc1ccccc1)Cc1cn(C[C@H]2C[C@@H]3CCN2C[C@@H]3C(=O)N(C)C)nn1	i
COc1ccc(N2CCN(Cc3cc(Br)ccc3OC)CC2)cc1	41%*
COCCC(=O)N1C[C@@H]2C[C@H](C1)c1ccc(-c3cccc(C(F)(F)F)c3)c(=O)n1C2	i
O=[N+]([O-])c1ccc(NCCCN2CCOCC2)c2cccnc12	i
N#CC1=C(N)Oc2c(c(=O)oc3ccccc23)C1c1cc([N+](=O)[O-])cs1 (stereo not drawn)	i
O=C(C1CCCCC1)N1C[C@@H]2C[C@H](C1)c1c(-c3ccc4ccccc4c3)ccc(=O)n1C2	i
CCN1CCN(Cc2cccc(OC)c2OC)CC1	i
NC(=O)c1ccc(OCC(O)CN2CC=C(c3ccc(F)cc3)CC2)cc1 (stereo not drawn)	i
CC[C@H]1CN2CC[C@H]1C[C@@H]2CNC(=S)NCc1ccco1	i
CCN1CCN(Cc2cccc(C)c2)CC1	i
Cc1cccc(NC(c2ccc(N(C)C)cc2)c2ccc3ccc(C)nc3c2O)n1 (stereo not drawn)	44%*
C#C[C@H]1CN2CC[C@H]1C[C@@H]2CNC(=S)Nc1cc(C)cc(C)c1	i
Cc1ccc(S(=O)(=O)NC[C@H]2C[C@@H]3CCN2C[C@@H]3CN(C)c2ccccc2)cc1	i
N#CC1=C(N)Oc2c(c(=O)oc3ccccc23)C1c1ccc(F)cc1 (stereo not drawn)	i
COc1ccc(/C=C/c2nc3ccccc3c(=O)n2-c2ccccc2[N+](=O)[O-])cc1	44%*
Cc1c(C(c2ccccc2Cl)c2c(O)c3ccccc3oc2=O)c(=O)n(-c2ccccc2)n1C (stereo not drawn)	i
CC(=O)Nc1ccc2n(c1=O)C[C@H]1C[C@@H]2CN(C(=O)COc2ccccc2)C1	i
Cc1ccc(-n2c(C)nc3ccc(I)cc3c2=O)c([N+](=O)[O-])c1	i
Cn1nc(-c2cccs2)cc1[C@H]1CN2CC[C@H]1C[C@@H]2CNC(=O)Nc1cccc(C#N)c1	35%*
COc1cc2c(cc1OC)C(C(=O)N1CCC3(CC1)OCCO3)C(c1cccs1)N(C)C2=O (stereo not drawn)	i
CC(c1c(O)c2ccccc2oc1=O)c1c(O)c2ccccc2oc1=O	36%*
CCOC(=O)Cc1csc(NC(=O)c2cccn(Cc3ccccc3F)c2=O)n1	i
COc1ccccc1-c1cc([C@H]2CN3CC[C@H]2C[C@@H]3CNC(=S)Nc2ccccc2)n(C)n1	i
COc1ccc(-c2cc([C@H]3CN4CC[C@H]3C[C@@H]4CNC(=O)Nc3cccc(C#N)c3)n(C)n2)cc1	i

From PubChem BioAssay
